The list is not random: actives were taken first. Their share in the collection is about 1.4%.
PfHsp40 rescue: rescue of PfHsp40-mediated yeast toxicity. S. cerevisiae expressing PfHsp40, growth rescue, ATP luminescence. growth rescue, % at 12.5 µM. 340,000 tested, 0.68% active; in the data active = growth rescue above about 28%, passing the limit was not always enough; inconclusive = no clear call, values can overlap the other calls;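 also: yeast W303a lacking pdr1 and pdr3 grown in galactose medium; growth measured after three days at 30 °C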
BJeLR viability: kills HRASV12-expressing BJeLR cells; AID 1554; inhibition, % (concentration not given with the values); 300,000 tested, 0.17% active; BJeLR (HRASV12) viability, CellTiter-Glo ATP luminescence, 48 h; in the data active = inhibition above about 50%; inconclusive = no clear call, values can overlap the other calls
ugtP null kill: growth inhibition of S. aureus ugtP deletion strain; S. aureus RN4220 ugtP deletion, OD600 growth, 16 h; growth inhibition, % (test concentration not listed); 330,000 tested, 0.54% active; in the data active = growth inhibition above about 68%;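 also: plate controls were untreated wells for no effect and antibiotic for full effect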
RN4220 kill: S. aureus RN4220 growth inhibition. OD600, 16 h. inhibition, % (concentration not given with the values). 330,000 tested, 0.33% active; in the data active = inhibition above about 85%;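 also: plate controls were untreated cells for no effect and reference antibiotic for full effect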
PrP 5UTR inh: suppresses PrP 5' UTR mRNA reporter expression; cell-based PrP 5' UTR mRNA reporter, plate reader; inhibition, % (test concentration not listed); 340,000 tested, 0.35% active; AID 488862; in the data active = inhibition above about 52%; also: 0 = median of the neutral control wells
Y pestis TopoI: blocks Yersinia pestis topoisomerase I activity | Y. pestis Topo-I cleavage product accumulation, plate reader | activity, % at 10 µM | 360,000 tested, 0.064% active; in the data active = activity above about 50%, passing the limit was not always enough; inconclusive = no clear call, values can overlap the other calls
* hit, by the source's call; ? = inconclusive; / = not tested or not shown; ! = a repeat was not active.

SMILES	PfHsp40 rescue	BJeLR viability	ugtP null kill	RN4220 kill	PrP 5UTR inh	Y pestis TopoI
COC(=O)C1=C(c2ccc(OCc3ccccc3)cc2)CC2CCC1N2C(=O)NCc1cccc(OC)c1 (stereo not drawn)	/	/	-13	-6	/	/
CC1=C(C(=O)O)N2C(=O)C(NC(=O)Cc3ccccc3)C2SC1 (stereo not drawn)	-1	-2	37	27	-13	3
Oc1ccc(-c2nccc(-c3ccc(Cl)cc3)n2)cc1	/	1	23	13	-28	-8
CCOC(=O)C1C2COc3cc(OC)ccc3C2N2C(=O)N(c3ccc(OC)cc3)C(=O)[C@]12C (stereo partly drawn)	/	/	-3	-2	/	/
OC(Cn1cncn1)(c1ccc(F)cc1)c1ccc(Cl)cc1 (stereo not drawn)	108*	5	-4	0	-34	-9
CCCNC(=O)c1nnsc1S(=O)(=O)c1ccc(Cl)cc1	120*	/	0	2	10	6
CC1=C(C(=O)O)N2C(=O)C(NC(=O)c3c(F)cccc3F)C2SC1 (stereo not drawn)	0	/	6	6	-10	1
O=C(Nc1ccc(Cl)cc1)N1CCCN(c2ccc(C(F)(F)F)cc2[N+](=O)[O-])CC1	44*	4	/	/	-9	-9
COc1ccc(/C=C/c2nc3ccccc3c(=O)n2-c2cccc(C(=O)O)c2)cc1	0	-3	84	92*	-8	-5
CC(C)Oc1ccc(C(CC(=O)NCCCN(C)C)c2ccc(F)cc2)cc1 (stereo not drawn)	0	-9	-1	2	-19	-18
COc1ccc(S(=O)(=O)N(C)CC2Oc3ccc(NC(=O)C4CC4)cc3C(=O)N(C(C)CO)CC2C)cc1 (stereo not drawn)	/	/	12	7	/	/
COc1ccc(C=C2c3ccccc3C(=O)c3ccccc32)c(OC)c1	0	53*	/	/	46	6
Cc1cc(C)cc(OCC(=O)OC/C(O)=C(\C#N)c2nc3ccccc3[nH]2)c1	28*	4	-7	2	-11	9
Nc1ncnc2nn(C3OC(CO)C(O)C3O)nc12 (stereo not drawn)	/	/	/	/	/	-4
COc1cccc(Oc2cncnc2-c2ccc(OC)cc2O)c1	56*	5	-5	0	-5	9
CC1CN(C(C)CO)C(=O)Cc2cc(NC(=O)Nc3cccc4ccccc34)ccc2OC1CN(C)S(C)(=O)=O (stereo not drawn)	/	/	-15	1	/	/
Cc1cccc(NC(=O)CCC(=O)NN=Cc2cc([N+](=O)[O-])ccc2O)c1	/	/	84*	94*	/	/
CNc1nc(SCc2ccc(C)cc2)nc2c1CCCC2	199*	2	-16	12	-10	5
COc1cc(/C=N/NC(=O)c2cnccn2)cc(OC)c1OC	66*	8	/	/	-19	-3
CC1=CSC(=C(C#N)C(=O)N2CCCCC2)N1c1ccccc1	/	/	3	7	/	/
CCc1ccc(C2NC(=S)NC3=C2C(=O)N(c2ccccc2OC)C(c2ccc(CC)cc2)N3)cc1 (stereo not drawn)	-1	2	-31	-2	-4	22
Cc1ccc(S(=O)(=O)NCCCCCC(=O)NC(C)(C)CO)cc1	51*	-3	-5	-1	-20	-2
COc1ccc2c(c1)C(=O)N1C3c4cc(Cl)ccc4OCC3C(c3ccccc3)[C@]1(C)C(=O)N2 (stereo partly drawn)	/	/	-22	-5	/	/
CC(C)C(NS(=O)(=O)c1ccccc1)C(=O)OCC(=O)NC(=O)c1cccn1C (stereo not drawn)	/	/	8	8	/	/
COc1ccc(NC(=O)Nc2cccc3c2OC(CN(C)CC2CCCCC2)C(C)CN(C(C)CO)C3=O)cc1 (stereo not drawn)	/	/	4	6	/	/
SMILES	PfHsp40 rescue	BJeLR viability	ugtP null kill	RN4220 kill	PrP 5UTR inh	Y pestis TopoI
Cc1cccc(C2C3C(=O)N(Cc4ccccc4)C(=O)C3[C@]3(CC(C)C)C(=O)N(c4cccc(F)c4)C(=O)N23)c1 (stereo partly drawn)	/	/	-17	2	/	/
Cc1[nH]n(-c2ccccc2)c(=O)c1N=Nc1nccs1	36*	11	44	66	7	6
O=[N+]([O-])c1ccc(NN=Cc2cc(Br)ccc2O)nc1	22	/	93*	59	5	-10
Clc1ccc(-c2csc(-c3cccnc3)n2)s1	29*	-9	-6	6	-45	3
O=C(COc1ccc(Cl)cc1Cl)NNC(=S)NCc1ccco1	4	-6	-24	10	-12	9
O=C(CC(=O)c1c(F)cccc1Cl)c1ccccc1O	112*	4	10	12	/	-6
Cc1ccc2cc(CN(Cc3ccco3)C(=O)c3cccs3)c(=O)[nH]c2c1	42*	37	-2	0	-25	31
O=C(O)C(=Cc1cccc([N+](=O)[O-])c1)c1ccccc1	/	/	/	/	/	8
CC(C)=CCC12Oc3cc(O)ccc3C1(O)Oc1cc3c(c(O)c1C2=O)C=CC(C)(C)O3 (stereo not drawn)	/	-3	97*	73	/	/
O=C(NCCc1nc2ccccc2[nH]1)c1ccc(Cl)c([N+](=O)[O-])c1	5	5	/	/	9	-8
O=C(NN=Cc1cc([N+](=O)[O-])ccc1O)C1CCCCC1	/	/	86*	95*	/	/
CCOC(=O)C(C(=O)Nc1ccccc1Br)=C1NC(C)(C)Cc2ccccc21	/	/	20	-9	/	/
CN1C(=O)C2C(C=Cc3ccccc3)N3C(=O)CN(CCO)C(=O)[C@@]3(C)C2C1=O (stereo partly drawn)	/	/	-1	5	/	/
Cc1ccc(COc2ccc(Br)cc2C=NO)cc1	/	/	100*	-9	/	/
Cc1c(C)c2cccnc2c2ncccc12	76*	/	74	93*	59*	25
Cc1cc(C(=O)OCC(=O)NC2CCCCC2)c(C)o1	-1	5	6	-1	-14	2
CN1CC(=O)N2C(Cc3c([nH]c4ccccc34)C2c2ccc3c(c2)OCO3)C1=O (stereo not drawn)	/	/	-9	2	/	/
CCN1CCN(C(c2ccc(C(F)(F)F)cc2)c2ccc3cccnc3c2O)CC1 (stereo not drawn)	60*	23	37	14	4	-4
C(#Cc1ccccc1)C[N+]1(CC#Cc2ccccc2)CCCCC1	1	7	10	1	-54	8
Nc1ccc(OCCCc2c(N)nc(N)nc2N)cc1	48*	2	/	/	-27	-17
Cc1ccc(/C=C2/C(=O)c3ccc(C(=O)O)cc3C2=O)o1	45*	13	6	3	-11	-12

Source: PubChem BioAssay (several laboratories)
